Among the data in PubChem BioAssay (NCATS) are outcome values, retold here.

Records with an inconclusive call do not appear. Active and inactive are the calls of the source. Calls follow the shape of the dose curve; as a rule, active = well fitted activation curve with a large enough effect; inconclusive = small, poorly fitted or top-dose-only effect; inactive = no such curve, though single readings can be large or run the other way.

Rap guanine nucleotide exchange factor 3 (Homo sapiens), sequence (O95398 whole entry, looked up): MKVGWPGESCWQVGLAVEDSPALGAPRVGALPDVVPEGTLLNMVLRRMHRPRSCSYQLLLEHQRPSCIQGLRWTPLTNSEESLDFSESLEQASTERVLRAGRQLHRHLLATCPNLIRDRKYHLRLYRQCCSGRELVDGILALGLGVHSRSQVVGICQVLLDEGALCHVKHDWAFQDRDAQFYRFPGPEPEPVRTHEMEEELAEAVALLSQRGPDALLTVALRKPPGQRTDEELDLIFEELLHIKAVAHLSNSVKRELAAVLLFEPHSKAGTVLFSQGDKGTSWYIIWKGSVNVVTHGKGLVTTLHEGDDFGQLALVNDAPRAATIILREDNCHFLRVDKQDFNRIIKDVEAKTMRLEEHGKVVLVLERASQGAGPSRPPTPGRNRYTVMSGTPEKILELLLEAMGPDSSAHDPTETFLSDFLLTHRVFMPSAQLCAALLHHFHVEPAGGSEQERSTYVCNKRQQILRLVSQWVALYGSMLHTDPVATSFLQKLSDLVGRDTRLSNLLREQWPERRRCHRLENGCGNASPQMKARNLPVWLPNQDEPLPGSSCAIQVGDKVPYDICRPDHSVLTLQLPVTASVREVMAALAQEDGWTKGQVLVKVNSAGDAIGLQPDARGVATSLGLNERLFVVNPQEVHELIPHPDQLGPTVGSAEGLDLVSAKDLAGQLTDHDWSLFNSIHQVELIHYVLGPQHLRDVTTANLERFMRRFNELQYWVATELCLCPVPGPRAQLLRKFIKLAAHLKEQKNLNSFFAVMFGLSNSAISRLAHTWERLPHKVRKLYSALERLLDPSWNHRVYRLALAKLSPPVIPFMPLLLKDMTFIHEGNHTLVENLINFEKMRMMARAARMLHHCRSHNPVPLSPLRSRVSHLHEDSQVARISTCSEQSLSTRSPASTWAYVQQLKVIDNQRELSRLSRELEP
Rap guanine nucleotide exchange factor 4 (Homo sapiens), sequence (Q8WZA2 whole entry, looked up): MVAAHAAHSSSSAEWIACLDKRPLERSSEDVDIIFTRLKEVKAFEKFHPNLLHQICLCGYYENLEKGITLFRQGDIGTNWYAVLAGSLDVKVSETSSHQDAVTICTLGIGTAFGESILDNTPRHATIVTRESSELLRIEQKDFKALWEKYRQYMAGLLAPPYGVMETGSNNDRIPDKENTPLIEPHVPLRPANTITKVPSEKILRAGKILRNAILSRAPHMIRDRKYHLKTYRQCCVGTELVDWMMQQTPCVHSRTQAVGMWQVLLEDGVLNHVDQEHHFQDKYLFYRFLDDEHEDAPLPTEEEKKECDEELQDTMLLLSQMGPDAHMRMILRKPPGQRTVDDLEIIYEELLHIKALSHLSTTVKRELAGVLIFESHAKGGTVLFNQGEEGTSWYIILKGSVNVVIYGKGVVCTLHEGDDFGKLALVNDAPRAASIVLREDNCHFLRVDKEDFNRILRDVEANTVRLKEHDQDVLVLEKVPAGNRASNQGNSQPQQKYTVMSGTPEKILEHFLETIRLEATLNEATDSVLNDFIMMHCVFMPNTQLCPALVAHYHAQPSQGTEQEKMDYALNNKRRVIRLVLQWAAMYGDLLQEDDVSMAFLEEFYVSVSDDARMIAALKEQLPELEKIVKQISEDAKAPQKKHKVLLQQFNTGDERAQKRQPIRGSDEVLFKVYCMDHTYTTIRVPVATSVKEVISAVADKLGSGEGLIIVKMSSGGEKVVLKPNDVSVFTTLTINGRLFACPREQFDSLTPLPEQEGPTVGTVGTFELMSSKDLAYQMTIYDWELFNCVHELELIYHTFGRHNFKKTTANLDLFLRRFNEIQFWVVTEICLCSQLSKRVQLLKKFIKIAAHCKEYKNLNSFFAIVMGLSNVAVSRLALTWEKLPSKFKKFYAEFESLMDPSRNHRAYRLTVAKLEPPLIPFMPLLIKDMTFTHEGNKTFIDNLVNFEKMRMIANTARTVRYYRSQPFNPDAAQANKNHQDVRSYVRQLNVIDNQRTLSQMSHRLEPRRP

One test addresses Rap guanine nucleotide exchange factor 3 (Homo sapiens) (UniProt O95398). Description: Confirmatory qHTS for agonist of cAMP-regulated guanine nucleotide exchange factor 3 (EPAC1) (AID 1645881).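 Also: EPAC1 catalysed release of BODIPY-GDP from Rap1B seen as fluorescence loss; nearly all actives have a fitted effect of over 75% in size.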 The conditions noted are these: EPAC1 Rap1B BODIPY-GDP exchange fluorescence, 100% = cAMP control response; series mostly up to 154 µM. Background: Quantitative high-throughput screening tests each substance at several concentrations.
`Cc1cc(C)cc(C(=O)N(C)[C@H](Cc2ccc(-c3ccccc3)cc2)C(=O)N[C@@H](Cc2c[nH]c3ccccc23)C(=O)O)c1`: the call was inactive.

Turning to `CC(C)=CCCC1(C)C=Cc2c(O)c3c(c(CC=C(C)C)c2O1)OC12C(=CCCC1C(C)(C)O[C@@]2(C/C=C(\C)C(=O)O)C(=O)O)C3=O` (stereo partly specified), the result was inactive.

On to `CCOc1nc2cccc(C(=O)OC(C)OC(=O)OC3CCCCC3)c2n1Cc1ccc(-c2ccccc2-c2nn[nH]n2)cc1` (stereo unspecified), for which the compound was called inactive.

Another test concerns the target Rap guanine nucleotide exchange factor 4 (Homo sapiens) (UniProt Q8WZA2). Kind of test: Confirmatory qHTS for agonist of cAMP-regulated guanine nucleotide exchange factor 4 (EPAC2) (AID 1645884).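 Also: nucleotide exchange releases bodipy-GDP from Rap1 and this lowers its fluorescence; nearly all actives have a fitted effect of over 65% in size.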 Conditions: EPAC2 GEF activity, Rap1B-BODIPY-GDP fluorescence, percent relative to cAMP agonist control; series mostly up to 154 µM.
On to `Cc1cc(C)cc(C(=O)N(C)[C@H](Cc2ccc(-c3ccccc3)cc2)C(=O)N[C@@H](Cc2c[nH]c3ccccc23)C(=O)O)c1`, for which the result was inactive.

As to `CC(C)=CCCC1(C)C=Cc2c(O)c3c(c(CC=C(C)C)c2O1)OC12C(=CCCC1C(C)(C)O[C@@]2(C/C=C(\C)C(=O)O)C(=O)O)C3=O` (stereo partly specified), the outcome was inactive.

`CCOc1nc2cccc(C(=O)OC(C)OC(=O)OC3CCCCC3)c2n1Cc1ccc(-c2ccccc2-c2nn[nH]n2)cc1` (stereo unspecified): the outcome was inactive.
